Reference: PubChem BioAssay AID1851 (National Center for Advancing Translational Sciences (NCATS), 2009)
“And” between values parts separate entries of the source, which are not always exact repeats. Identical values can stand only once. The campaign covered roughly 16,000 compounds. About 5,700 (36%) were called active. Roughly 24% stayed inconclusive and do not appear here. This is one part of the list. Unmarked numbers belong to inactive results. The call rests on the fitted dose curve; in most records, active means well fitted curve in the direction sought with a large enough effect; inconclusive means small, poorly fitted or top-dose-only effect, or effect the other way; inactive means no such curve, though single readings can be large or run the other way.

Each molecule was assayed against Cytochrome P450 1A2 (Homo sapiens) (UniProt P05177) (assay: Cytochrome panel assay with activity outcomes). Conditions: recombinant CYP, pro-luciferin dealkylation, luminescence, p450-cyp1a2; series mostly up to 57.1 µM.
Cytochrome P450 1A2 (Homo sapiens), sequence (P05177 whole entry, looked up): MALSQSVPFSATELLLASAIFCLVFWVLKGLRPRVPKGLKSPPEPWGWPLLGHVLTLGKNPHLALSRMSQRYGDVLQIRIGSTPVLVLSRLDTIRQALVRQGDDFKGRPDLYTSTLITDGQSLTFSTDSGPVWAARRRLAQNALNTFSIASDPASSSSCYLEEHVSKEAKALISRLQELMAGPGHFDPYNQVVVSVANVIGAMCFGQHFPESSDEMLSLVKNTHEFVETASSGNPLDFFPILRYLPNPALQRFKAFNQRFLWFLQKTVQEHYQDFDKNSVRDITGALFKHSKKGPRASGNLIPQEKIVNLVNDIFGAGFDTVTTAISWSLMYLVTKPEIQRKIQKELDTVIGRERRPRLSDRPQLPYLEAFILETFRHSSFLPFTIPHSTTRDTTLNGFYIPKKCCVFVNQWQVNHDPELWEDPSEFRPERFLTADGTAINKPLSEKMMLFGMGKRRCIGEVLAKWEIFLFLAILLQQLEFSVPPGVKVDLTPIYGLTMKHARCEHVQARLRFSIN
On the % scale 0 is the no-effect control and ±100 the full control effect.

Structure (SMILES)	AC50	activity, negative = inhibition
COCCn1c(=O)c(CCc2ccccc2)nc2cnc(Oc3ccc(OC)cc3)nc21	15800 nM (active)	–
CN(C)c1ccc(-c2nc(NCCc3cnc[nH]3)c3ccccc3n2)cc1	631 nM (active)	–
CCOC(=O)C(CC)(CC)C(=O)/C=C/c1ccc(Br)cc1	2510 nM (active)	–
Cc1ccc2nc(SCc3nc4c(cnn4-c4ccccc4)c(=O)[nH]3)[nH]c2c1	12600 nM (active)	–
CN1[C@@H]2CC[C@H]1CC(OC(=O)c1c[nH]c3ccccc13)C2 (some centres not stated)	inactive	–
CCCCn1nc2cc(C(=O)NCc3ccc(C(F)(F)F)cc3C(F)(F)F)ccc2c1OCC	inactive	–
C/C(=N\[N+](C)(C)C)c1ccc(C)c(C)c1	–	-16.9% [at 2.29 µM]
O=C(O)c1cc(=O)[nH]c(SCc2ccccc2)n1	–	-12% [at 11.4 µM]
Cc1cc(N2C(=O)C(O)=C(C(=O)c3cccs3)C2c2cccc(O)c2)no1 (configuration not stated)	inactive	–
Cc1noc(NS(=O)(=O)c2ccc(NC(=O)c3ccc(Br)o3)cc2)c1C	inactive	–
NC(=O)Nn1c(CCC(=O)O)ccc1-c1ccc(F)cc1	inactive	–
O=C(c1cc(C(F)(F)F)cc(C(F)(F)F)c1)N1CCC2(CC1)CN(c1ccccn1)C2	inactive	–
COc1ccccc1CNC(=O)C1CC(=O)N(C2CCCC2)C1 (configuration not stated)	inactive	–
Cc1ccccc1NC(=S)NC(=O)c1cc(-c2ccccc2)nc2ccccc12	14100 nM (active)	–
COC(=O)N1CCC[C@@]2(CCN(c3ccccn3)C2)C1	15800 nM (active)	–
COCCN1C(=O)C(=O)/C(=C(/O)c2cccc(OC)c2)C1c1ccco1 (configuration not stated)	inactive	–
N#Cc1cccc(-c2nc(NCc3cccs3)c3ccccc3n2)c1	316 nM (active)	–
O=c1cnc2cnc(Nc3ccccc3)nc2n1C[C@H]1CCCO1	794 nM (active)	–
CN1CCCN(C2C3CC4CC(C3)CC2C4)CC1 (configuration not stated)	inactive	–
CCCCn1c(=N)n(CC(=O)c2ccco2)c2ccccc21	8910 nM (active)	–
Cc1ccc(N(C(=O)Cn2nnc(-c3ccc(F)cc3)n2)C(CC(C)C)C(=O)NCC2CCCO2)cc1 (configuration not stated)	inactive	–
NN(CC(=O)O)CC(=O)O	–	1.78% [at 11.4 µM]
COc1ccc(C(=O)N2CCC3(CC2)CCN(c2ncccn2)CC3)cc1	inactive	–

Structure (SMILES)	AC50	activity, negative = inhibition
C=N[C@H](C(=O)N[C@@H]1C(=O)N2[C@@H]1SC(C)(C)[C@@H]2C(=O)O)c1ccccc1	–	-11.1% [at 25.6 µM]
Cc1cccc(NC(=S)NC(=O)c2cc(-c3ccccc3)nc3ccccc23)c1	8910 nM (active)	–
CSc1ccc(Cl)c(C(=O)NCCOc2cc(C)ccc2C(C)C)c1	2240 nM (active)	–
COc1ccc(-c2nc3cnc(N4CCNCC4)nc3n(C3CC3)c2=O)cc1	6310 nM (active)	–
Cc1ccc(S(=O)(=O)NCCSc2nnnn2C)cc1	inactive	–
Cc1c(Cl)cccc1NC(=O)CN1CCC(C(O)(c2ccccc2)c2ccccc2)CC1	inactive	–
CC(C)CN1CC[C@@]2(CCCN(S(=O)(=O)c3ccccc3)C2)C1	25100 nM (active)	–
Cc1ccc(S(=O)(=O)N[C@H]2COC(=O)CC=C[C@@H](C)[C@H]3C=C[C@H](O)[C@@H](COC(=O)CC=C[C@H]2C)O3)cc1	–	-8.39% [at 11.4 µM] and -5.02% [at 11.4 µM]
COc1ccc2[nH]cc(CCNc3ccnc(-c4cccnc4)n3)c2c1	251 nM (active)	–
CC(=O)CC(=O)Nc1ccc2ccccc2c1	2000 nM (active)	–
O=C1[C@H]2[C@H]3[C@H](O)[C@H](O)C/C(=N/OC[C@@H](O)COCc4ccco4)[C@H]3CC[C@@H]2C(=O)N1C[C@@H]1CCCO1	–	-17.3% [at 11.4 µM]
CCOc1cc(-c2noc(N)c2C#N)cc(OCC)c1OCC	141 nM (active)	–
Cc1ccc(NCCC(=O)c2ccc(Cl)c(Cl)c2)cc1	1260 nM (active)	–
Cn1c([N+](=O)[O-])cnc1CN1CCN(CCO)CC1	–	9.16% [at 2.29 µM]
COc1ccc2ccccc2c1/C=C\C(=O)c1ccccc1	3160 nM (active)	–
CCC(C)NC(=O)NC(=O)N(C1CCCCC1)S(C)(=O)=O (configuration not stated)	inactive	–
CCN=C(N)CSS(=O)(=O)O	–	-10.1% [at 11.4 µM]
CC1CC(=O)c2cnc(N)nc2C1 (configuration not stated)	inactive	–
COc1cccc(/C=N/NC(=O)CO/N=C(\C)c2cccs2)c1OC	1410 nM (active)	–
O=c1c2ccccc2c(-c2ccccc2)nn1-c1ccc(Cl)c(Cl)c1	126 nM (active)	–
O=C(Cc1ccccc1)NC1CCN(S(=O)(=O)c2ccc(C(=O)O)cc2)CC1	inactive	–
CC1(C)CCC(NC(=O)[C@H](N)CCC(=O)O)CC1	inactive	–
CCCC1(C(=O)OC)C=C2C(=C(c3ccccc3)C(=O)C2C)CN1 (configuration not stated)	15800 nM (active)	–

Structure (SMILES)	AC50	activity, negative = inhibition
COc1ccccc1CNc1ncnc2ccc(-c3ccoc3)cc12	2510 nM (active)	–
Cc1ccc(OC(=O)c2ccc(N3CCOCC3)c([N+](=O)[O-])c2)cc1	inactive	–
Clc1ccccc1-c1nc(NCc2cccs2)c2ccccc2n1	1000 nM (active)	–
Cc1ccc2cn[nH]c2c1NC(=S)NC(=O)c1ccccc1	10000 nM (active)	–
O=[N+]([O-])c1ccc(N2CCOCC2)nc1	11200 nM (active)	–
Oc1ccc([C@@H]2CNCCc3c2cc(O)c(O)c3Cl)cc1	inactive	–
CC(=O)NCCNc1ncnc2ccc(-c3ccccc3C)cc12	631 nM (active)	–
CCNc1ncc2ncc(=O)n(CCc3ccccc3)c2n1	1000 nM (active)	–
CCCC(=O)Nc1ccc(C(=O)Nc2cc(C(F)(F)F)ccc2Cl)cc1	inactive	–
CC(=O)Nc1nonc1NC(=O)c1ccc(C(C)(C)C)cc1	1000 nM (active)	–
CCC(=O)NNc1cc(=O)c2c(=O)n(C)c(=O)n(C)c2[nH]1	2820 nM (active)	–
COc1ccc(Sc2ccc(NC(=O)c3ccccc3Cl)cc2C#N)cc1	inactive	–
CCC(CC)C(=O)Nc1ccc(C)c(O)c1	12600 nM (active)	–
COCC(=O)N1CCC2(CCCN(C(=O)Nc3cccc(C#N)c3)C2)CC1	inactive	–
CCOC(=O)c1c(C)n(C)c2ccc(OC)c(NC(=O)CN3CCCCC3)c12	15800 nM (active)	–
CSc1nc(C)c2c(n1)N(c1ccc(C(C)C)cc1)CC2	2000 nM (active)	–
CCc1c(C)c(C#N)c2nc3ccccc3n2c1Nc1c(C)n(C)n(-c2ccccc2)c1=O	inactive	–
O=C(/C=C/c1cc2c(cc1Br)OCO2)NCc1ccc(Cl)cc1	1580 nM (active)	–
c1ccc(-c2ccc3c(c2)c2c4n3CCN=C4CCC2)cc1	2820 nM (active)	–
C#CCCCC(=S)Nc1ccccc1	12600 nM (active)	–
COC(=O)[C@@H]1CC[C@H](C)[C@@H](c2ccc(C)cc2)N1C(=O)c1ccc(/C=N\O[C@@H](C)CN2CCCCc3nc(C)c(C)cc32)cc1	–	-5.58% [at 11.4 µM]
COc1ccc(C(=O)N2CCC3(CCCN(C(=O)Nc4cccc(F)c4)C3)CC2)cc1	20000 nM (active)	–
Nc1ccc(O)c(C(=O)O)c1	inactive	–

Structure (SMILES)	AC50	activity, negative = inhibition
C[N+](C)(C)CCOC(=O)CCC(=O)OCC[N+](C)(C)C	inactive	–
CC[C@H](NC(C)C)[C@H](O)c1ccc(O)c(O)c1	12600 nM (active)	–
Cn1nc(C(=O)NC2CCCCC2)c2ccccc2c1=O	12600 nM (active)	–
S=c1[nH]c2cc(Cl)ccc2s1	2000 nM (active)	–
CNCCNS(=O)(=O)c1cccc2cnccc12	inactive	–
COc1ccccc1NC(=O)Nc1nnc(-c2ccco2)s1	2000 nM (active)	–
C(=N\Nc1nc(Nc2ccccc2)nc(N2CCOCC2)n1)/c1c[nH]c2ccccc12	10000 nM (active)	–
N#Cc1cccc(-c2cc(NCc3cccnc3)ncn2)c1	39.8 nM (active)	–
CC(C)(C)C(=O)[C@H]([C@@H](c1ccccc1)N1CCOCC1)N1CCOCC1	–	-6.91% [at 11.4 µM]
CC(C)(C)NCC[C@@H](O)c1cc(C(F)(F)F)nc2c(C(F)(F)F)cccc12	–	-9.91% [at 2.29 µM]
O=C(CCCC(=O)OCC(=O)c1ccc(Cl)cc1Cl)Nc1cc(C(F)(F)F)ccc1Cl	2820 nM (active)	–
COc1ccccc1CNC(=O)Cn1nnc(-c2ccncc2)n1	12600 nM (active)	–
C[C@@]12CCC(=O)C=C1CC[C@H]1[C@@H]2[C@@H](O)C[C@]2(C)[C@@H]1CC[C@@]2(O)C(=O)COC(=O)C1CCCC1	–	-13.3% [at 11.4 µM]
COc1ccc(OC)c(/C=N/NC(=O)c2csc3ccccc23)c1	3160 nM (active)	–
COc1ccccc1N1CCN(CCCCNC(=O)c2ccc(-c3ccc(C(C)=O)cc3)cc2)CC1	25100 nM (active)	–
O[C@H](CNc1ccccn1)c1ccccc1	–	-29.6% [at 11.4 µM]
O=c1ccc(Oc2nc(N3CCOCC3)nc(N3CCOCC3)n2)n[nH]1	inactive	–
CS(=O)(=O)Nc1cccc(-c2nccc(Nc3ccc(F)cc3)n2)c1	126 nM (active)	–
Cc1cc(CNC(=O)[C@H]2C[C@@H]2[C@H](NP(=O)(c2ccccc2)c2ccccc2)c2ccccc2)nn1C	inactive	–
COc1ccc2[nH]cc(CCNc3cc(-c4cccc(C#N)c4)ncn3)c2c1	794 nM (active)	–
CC(C)(N)CO[C@H]1C[C@H]2CC[C@@]1(C)C2(C)C	–	-8.25% [at 11.4 µM]
COC(=O)C/C=C\[C@@H](C)[C@@H](/C=N\OC[C@@H]1O[C@H](c2ccccc2)C=C[C@@H]1Oc1ccc(OC)cc1)NS(=O)(=O)c1ccc(C)cc1	–	-1.03% [at 11.4 µM]
CC(=O)SC[C@@H](Cc1ccccc1)C(=O)NCC(=O)OCc1ccccc1	2510 nM (active)	–
